{"source": "paper PMC4336329", "about": "(PLoS ONE, 2015)", "note": "The campaign covered roughly 310,000 compounds. About 2,200 (0.71%) showed an effect of 50% or more. The effect is printed as a negative number. For the sample, strong results were picked, then their nearest neighbours and some compounds at random."}
{"biological_target": "human ether-à-go-go-related gene (hERG) potassium channel (human, UniProt Q12809)", "sequence (Q12809 whole entry, looked up)": "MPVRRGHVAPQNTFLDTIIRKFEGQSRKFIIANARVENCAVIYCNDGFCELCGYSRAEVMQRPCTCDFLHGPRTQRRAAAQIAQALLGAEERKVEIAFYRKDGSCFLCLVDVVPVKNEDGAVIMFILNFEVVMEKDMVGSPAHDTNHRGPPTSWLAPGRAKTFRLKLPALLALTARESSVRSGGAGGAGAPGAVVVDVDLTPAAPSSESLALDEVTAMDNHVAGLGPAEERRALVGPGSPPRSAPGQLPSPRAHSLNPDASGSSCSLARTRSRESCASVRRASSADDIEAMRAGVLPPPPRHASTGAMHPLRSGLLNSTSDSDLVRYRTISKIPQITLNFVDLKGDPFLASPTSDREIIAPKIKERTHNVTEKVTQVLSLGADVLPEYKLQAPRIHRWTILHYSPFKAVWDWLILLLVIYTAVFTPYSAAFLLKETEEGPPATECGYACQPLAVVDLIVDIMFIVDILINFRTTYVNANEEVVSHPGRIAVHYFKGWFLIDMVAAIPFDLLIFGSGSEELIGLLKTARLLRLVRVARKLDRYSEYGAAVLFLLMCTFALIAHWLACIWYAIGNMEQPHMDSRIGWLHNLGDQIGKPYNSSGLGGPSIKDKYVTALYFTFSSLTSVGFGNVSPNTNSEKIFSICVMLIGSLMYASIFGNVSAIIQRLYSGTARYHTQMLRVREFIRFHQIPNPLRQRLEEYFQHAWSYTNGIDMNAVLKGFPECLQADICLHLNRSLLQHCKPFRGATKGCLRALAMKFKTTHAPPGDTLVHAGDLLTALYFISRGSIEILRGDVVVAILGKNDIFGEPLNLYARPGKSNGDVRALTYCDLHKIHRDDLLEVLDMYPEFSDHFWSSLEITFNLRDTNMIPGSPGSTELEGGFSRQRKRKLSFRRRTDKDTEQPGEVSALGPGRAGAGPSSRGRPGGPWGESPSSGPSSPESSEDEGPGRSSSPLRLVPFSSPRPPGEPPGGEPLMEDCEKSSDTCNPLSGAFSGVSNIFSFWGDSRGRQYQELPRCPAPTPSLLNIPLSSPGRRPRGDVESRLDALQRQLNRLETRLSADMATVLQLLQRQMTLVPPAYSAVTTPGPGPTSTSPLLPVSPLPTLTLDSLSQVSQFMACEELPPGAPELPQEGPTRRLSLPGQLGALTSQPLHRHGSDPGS", "assay": "primary screen, population patch clamp on CHO cells stably expressing hERG; higher = less effect of the substance", "units": {"hERG current change (%, negative = inhibition) at 1uM": "%"}}
{"smiles": "CC(C)OCCCNC(=O)COc1ccc2oc3c(c2c1)CCCC3", "hERG current change (%, negative = inhibition) at 1uM": 11.1}
{"smiles": "Cc1cc(C)n(-c2cc(N3CCN(C(=O)c4ccc(C(C)(C)C)cc4)CC3)ccc2[N+](=O)[O-])n1", "hERG current change (%, negative = inhibition) at 1uM": 3.39}
{"smiles": "CCN(CC1CCCO1)C(=O)c1cc(COc2ccccc2SC)on1", "note": "(stereo not shown)", "hERG current change (%, negative = inhibition) at 1uM": -58.9}
{"smiles": "CC(=O)Nc1ccc(S(=O)(=O)N2CCN(c3cc(C)nc4ccccc34)CC2)cc1", "hERG current change (%, negative = inhibition) at 1uM": -71.6}
{"smiles": "CCN1CCCC1CN(Cc1cc2ccc(C)cc2[nH]c1=O)C(=S)Nc1cccc(OC)c1", "note": "(stereo not shown)", "hERG current change (%, negative = inhibition) at 1uM": -44}
{"smiles": "CCc1ccc(CN2CCC(Oc3ccc(C(=O)N4CCCCC4)cc3)CC2)cc1", "hERG current change (%, negative = inhibition) at 1uM": -61.5}
{"smiles": "COc1ccc(-c2nc(CN3CCCC(C(=O)NC4CCCC4)C3)c(C)o2)cc1", "note": "(stereo not shown)", "hERG current change (%, negative = inhibition) at 1uM": -53.5}
{"smiles": "CC1CCCC(C)N1CCCNC(=O)CN1C(=O)c2cccnc2Oc2ccc(Cl)cc21", "note": "(stereo not shown)", "hERG current change (%, negative = inhibition) at 1uM": 6.15}
{"smiles": "OC(CN1CCN(Cc2ccccc2)CC1)c1ccccc1", "note": "(stereo not shown)", "hERG current change (%, negative = inhibition) at 1uM": 0.933}
{"smiles": "O=C(NCCNC(=O)c1cc(OCC(F)(F)F)ccc1OCC(F)(F)F)Nc1ccccc1", "hERG current change (%, negative = inhibition) at 1uM": -15}
{"smiles": "CSCCC(NC(=O)c1ccc(Cl)cc1)C(=O)OCC(=O)Nc1ccc(C#N)cc1", "note": "(stereo not shown)", "hERG current change (%, negative = inhibition) at 1uM": -1.39}
{"smiles": "COc1ccc(CCNC(=O)C(=O)Nc2ccc3c(c2)OCCO3)cc1OC", "hERG current change (%, negative = inhibition) at 1uM": 14.4}
{"smiles": "CCc1ccc(-c2nc(CN3CCC(C(=O)NCc4ccco4)CC3)c(C)o2)cc1", "hERG current change (%, negative = inhibition) at 1uM": -51.1}
{"smiles": "O=C(Nc1ccccc1N1CCN(C(=O)c2ccc(Cl)cc2)CC1)c1ccc(Br)cc1", "hERG current change (%, negative = inhibition) at 1uM": -4.26}
{"smiles": "COc1ccc(NC(=S)N(CCCN2CCN(C)CC2)Cc2cccs2)cc1", "hERG current change (%, negative = inhibition) at 1uM": -14}
{"smiles": "CCCCN(C(=O)Nc1ccc(Cl)cc1)C1CCN(C(C)=O)CC1", "hERG current change (%, negative = inhibition) at 1uM": -19.1}
{"smiles": "CCCN(CCC)CCCNC(=O)c1ccc(CS(=O)(=O)c2c(Cl)cccc2Cl)o1", "hERG current change (%, negative = inhibition) at 1uM": -59.1}
{"smiles": "O=C(O)CC(c1cccc(O)c1)N1Cc2ccccc2C1=O", "note": "(stereo not shown)", "hERG current change (%, negative = inhibition) at 1uM": 12}
{"smiles": "CC12CCC(=O)N1C(C(=O)OCC(=O)Nc1cc(S(=O)(=O)N3CCCCC3)ccc1Cl)CS2", "note": "(stereo not shown)", "hERG current change (%, negative = inhibition) at 1uM": 11.1}
{"smiles": "O=C(/C=C/c1cn(-c2ccccc2)nc1-c1cccc(Cl)c1)N1CCN(c2ccccn2)CC1", "hERG current change (%, negative = inhibition) at 1uM": 11}
{"smiles": "CCOc1ccc(NC(=O)CN2CCN(CC(=O)Nc3ccc(Cl)c(C(F)(F)F)c3)CC2)cc1", "hERG current change (%, negative = inhibition) at 1uM": -6.47}
{"smiles": "COc1ccc(/C=C(/NC(=O)c2ccc(C)cc2)C(=O)NCc2ccncc2)cc1", "hERG current change (%, negative = inhibition) at 1uM": -21.3}
{"smiles": "Cc1cc2nc3ccc(N(C)C)cc3nc2cc1N", "hERG current change (%, negative = inhibition) at 1uM": 13.3}
{"smiles": "CCOC(=O)C1(CCc2ccccc2)CCN(Cc2cccc3c2OCO3)CC1", "hERG current change (%, negative = inhibition) at 1uM": -63.7}
{"smiles": "O=c1c2ccccc2c(/C=N/c2nnc(Cc3ccccc3)s2)c(O)n1-c1ccc(Cl)cn1", "hERG current change (%, negative = inhibition) at 1uM": 11.3}
{"smiles": "COc1ccc(CN(C)CC2CCCN(CCc3ccc(Cl)cc3)C2)cc1OC", "note": "(stereo not shown)", "hERG current change (%, negative = inhibition) at 1uM": -78.2}
{"smiles": "Cc1ccc(N2CC(C(=O)N3CCN(C(=O)c4ccco4)CC3)CC2=O)cc1", "note": "(stereo not shown)", "hERG current change (%, negative = inhibition) at 1uM": -45.8}
{"smiles": "COc1cccc(C2=NOC(C(=O)Nc3ccc4c(c3)OCO4)C2)c1", "note": "(stereo not shown)", "hERG current change (%, negative = inhibition) at 1uM": 12.7}
{"smiles": "Nc1c(Cl)cc(C(=O)c2c3ccc([N+](=O)[O-])cc3[n+]([O-])n2CCC[NH3+])cc1Cl.O=C([O-])C(F)(F)F", "hERG current change (%, negative = inhibition) at 1uM": 1.56}
{"smiles": "Cl.O=C(NCCN1CCCC1)c1ccc(Br)cc1", "hERG current change (%, negative = inhibition) at 1uM": 3.38}
{"smiles": "O=C(CCN1CCN(CC(=O)Nc2ccccc2F)CC1)Nc1ccccc1F", "hERG current change (%, negative = inhibition) at 1uM": -38.4}
{"smiles": "c1ccc(N2CCN(c3nc(-c4cccs4)nc4ccccc34)CC2)cc1", "hERG current change (%, negative = inhibition) at 1uM": 4.12}
{"smiles": "Cc1cc(OC(C)C(=O)NCCCn2ccnc2)c2c(C)cc(=O)oc2c1", "note": "(stereo not shown)", "hERG current change (%, negative = inhibition) at 1uM": 9.26}
{"smiles": "O=C1CC2(CCN(C(=O)c3c(F)cccc3Cl)CC2)Oc2ccccc21", "hERG current change (%, negative = inhibition) at 1uM": -4.7}
{"smiles": "O=C(Cc1ccccc1)NC1CCN(C(=O)NCc2ccccc2)CC1", "hERG current change (%, negative = inhibition) at 1uM": -8.61}
{"smiles": "CN1CCNC(=O)C1CC(=O)N1CC=C(c2ccc(F)cc2)CC1", "note": "(stereo not shown)", "hERG current change (%, negative = inhibition) at 1uM": 16.2}
{"smiles": "CCOC(=O)CSc1nnc(Cn2c(=O)sc3ccccc32)n1C", "hERG current change (%, negative = inhibition) at 1uM": -3.18}
{"smiles": "CC[n+]1c(/C=C/C=C/N(C(C)=O)c2ccccc2)sc2ccccc21.[I-]", "hERG current change (%, negative = inhibition) at 1uM": -52.2}
{"smiles": "CN1CCN(c2ccccc2NC(=O)c2cccc([N+](=O)[O-])c2)CC1", "hERG current change (%, negative = inhibition) at 1uM": -67.1}
{"smiles": "COc1ccc(OC)c(NC(=O)COC(=O)C2CCN(C(=O)c3ccc(Cl)cc3)CC2)c1", "hERG current change (%, negative = inhibition) at 1uM": -49.1}
{"smiles": "O=C1c2[nH]nc(-c3ccccc3O)c2C(c2ccc(F)cc2)N1Cc1ccco1", "note": "(stereo not shown)", "hERG current change (%, negative = inhibition) at 1uM": 13.1}
{"smiles": "CN1CCN(Cc2nc(N)nc(Nc3ccc4c(c3)OCCO4)n2)CC1", "hERG current change (%, negative = inhibition) at 1uM": 3.07}
{"smiles": "Cc1nc2nc(C)c(CCC(=O)N3CCc4ccccc43)c(C)n2n1", "hERG current change (%, negative = inhibition) at 1uM": -36.3}
